Test [1] deals with Bile acid receptor (Homo sapiens) (UniProt Q96RI1). Nature of the test: ATG_IR1_CIS: Attagene CIS-FACTORIAL HepG2 Assay for human Nuclear Receptor Subfamily 1 Group H Member 4 (NR1H4), IR1 submotif (AID 2282946). The settings on record: IR1 reporter transcription, actives raise or lower the signal. The gist of the method: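 HepG2 cells transiently transfected with multiple cis-promoter-driven reporter units to measure endogenous transcription factor activity; 24 h exposure. Reporter mRNA read by RT-PCR, FAM labelling, HpaI digestion and capillary electrophoresis. Bidirectional fit versus DMSO.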

The nature of test [2]: ATG_GRE_CIS: Attagene CIS-FACTORIAL HepG2 Assay for human Glucocorticoid Response Elements (GRE) (AID 2282947). The settings on record: HepG2 GRE cis-reporter, Attagene multiplex mRNA; actives raise or lower the signal. The gist of the method:
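Transiently transfected HepG2 cells carrying GRE cis-reporter units (endogenous TF activity) dosed 24 h; reporter mRNA quantified by RT-PCR, 6-FAM labelling, HpaI digestion and capillary electrophoresis. Bidirectional fit versus DMSO baseline.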

A short description of test [3]: ATG_ISRE_CIS: Attagene CIS-FACTORIAL HepG2 Assay for human Interferon Regulatory Factor 1 (IRF1) binding to an Interferon-Stimulated Response Element (ISRE) (AID 2282948). As to conditions: HepG2 ISRE cis-reporter (Attagene), mRNA transcription readout; actives raise or lower the signal. The gist of the method:
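Quantitation relies on labelled RT-PCR fragments separated by capillary electrophoresis. Human HepG2 cells bearing cis-promoter reporter constructs were treated 24 h; DMSO served as baseline for bidirectional fitting.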

Test [4] in a line: ATG_M_32_CIS: Attagene CIS-FACTORIAL HepG2 Assay for M32 Transcription Factor (Internal Marker) (AID 2282949).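 Also: background control marker of the multiplexed CIS panel rather than a real target.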 The settings on record: HepG2 Attagene cis-factorial M32 reporter, mRNA; actives raise or lower the signal. The gist of the method:
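Fluorescent capillary electrophoresis peaks of HpaI-digested, FAM-labelled RT-PCR reporter products give the signal. Source: transiently transfected human liver HepG2 cells, 24 h after chemical dosing; bidirectional fitting against DMSO.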

Test [5] can be described thus: ATG_M_06_CIS: Attagene CIS-FACTORIAL HepG2 Assay for M06 Transcription Factor (Internal Marker) (AID 2282950). The settings on record: HepG2 Attagene CIS-FACTORIAL M06 internal marker reporter; actives raise or lower the signal. Put shortly:
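Internal background marker within multiplexed cis-reporter HepG2 system. Cells transiently transfected, dosed 24 h; reporter mRNA measured by RT-PCR, HpaI digestion and capillary electrophoresis. Bidirectional fit relative to DMSO.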

Test [6] addresses Hypoxia-inducible factor 1-alpha (Homo sapiens) (UniProt Q16665). Nature of the test: ATG_HIF1a_CIS: Attagene CIS-FACTORIAL HepG2 Assay for human Hypoxia Inducible Factor 1 (HIF1A) (AID 2282951). As to conditions: HepG2 Attagene cis-factorial HIF1a reporter transcription; actives raise or lower the signal. The gist of the method: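 HepG2 cells transiently transfected with multiple cis-regulated reporter transcription units measure endogenous transcription factor activity. After 24 h exposure, reporter mRNA is quantified by RT-PCR with 6-FAM labelling, HpaI digestion and capillary electrophoresis. Bidirectional fitting against DMSO.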

In test [7] the target is Hepatocyte nuclear factor 6 (Homo sapiens) (UniProt Q9UBC0). Nature of the test: ATG_HNF6_CIS: Attagene CIS-FACTORIAL HepG2 Assay for human Hepatocyte Nuclear Factor 6 (HNF6) (AID 2282952). The settings on record: HepG2 Attagene cis-factorial HNF6 reporter transcription; actives raise or lower the signal. Put shortly:
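HepG2 cells transiently transfected with cis-element-driven multiplexed reporter units measuring endogenous transcription factor activity. After 24 h exposure, reporter mRNA quantified by RT-PCR, FAM-labelled fragments and capillary electrophoresis; bidirectional fitting versus DMSO.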

The target in test [8] is Heat shock factor protein 1 (Homo sapiens) (UniProt Q00613). Nature of the test: ATG_HSE_CIS: Attagene CIS-FACTORIAL HepG2 Assay for human Heat Shock Transcription Factor 1 (HSE) (AID 2282953). As to conditions: HepG2 HSE cis-reporter, Attagene RNA transcription; actives raise or lower the signal. The gist of the method:
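HepG2 cells transfected with cis-promoter reporter units sensing endogenous transcription factor activity; reporter mRNA quantified 24 h post-dose by RT-PCR and capillary electrophoresis of 6-FAM-labelled products. Bidirectional fitting against DMSO.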

Test [9] can be described thus: ATG_MRE_CIS: Attagene CIS-FACTORIAL HepG2 Assay for human Metal Responsive Element (MRE) (AID 2282954). The settings on record: HepG2 MRE cis-reporter transcription, Attagene multiplex; actives raise or lower the signal. Put shortly:
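HepG2 cells transiently transfected with cis-element-driven reporter units; mRNA measured 24 h after dosing. Reporter transcripts quantified by RT-PCR, FAM labelling, HpaI digestion and capillary electrophoresis; bidirectional fit versus DMSO.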

Test [10] has as its target Paired box protein Pax-6 (Homo sapiens) (UniProt P26367). Nature of the test: ATG_Pax6_CIS: Attagene CIS-FACTORIAL HepG2 Assay for human Paired Box 6 (PAX6) (AID 2282956). As to conditions: HepG2 CIS-FACTORIAL PAX6 reporter transcription, RNA readout; actives raise or lower the signal. Put shortly: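 After twenty-four hours of chemical exposure, transfected HepG2 cells are harvested for RNA. Cis-promoter reporter transcripts are amplified, fluorescently labelled and sized by capillary electrophoresis, with gain and loss of signal scored against DMSO.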

The nature of test [11]: ATG_PXRE_CIS: Attagene CIS-FACTORIAL HepG2 Assay for human Pregnane X Receptor Element (PXRE) (AID 2282957). The settings on record: HepG2 Attagene CIS-FACTORIAL PXRE reporter, mRNA; actives raise or lower the signal. The gist of the method:
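HepG2 cells transiently transfected with cis-element-driven multiplexed reporter units; after 24 h chemical exposure, reporter mRNA measured by RT-PCR, 6-FAM labelling, HpaI digestion and capillary electrophoresis. Bidirectional fitting relative to DMSO.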

The nature of test [12]: ATG_PPRE_CIS: Attagene CIS-FACTORIAL HepG2 Assay for human Peroxisome Proliferator-activated Response Element (PPRE) (AID 2282958). As to conditions: HepG2 PPRE cis-element reporter, Attagene transcription factor profiling; actives raise or lower the signal. The gist of the method: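 HepG2 cells are transiently transfected with multiplexed cis-promoter reporter units to report endogenous PPAR activity. After 24 h dosing, reporter mRNA is read by RT-PCR and capillary electrophoresis. Fitting is bidirectional against DMSO.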

Test [13] is described as follows: ATG_RORE_CIS: Attagene CIS-FACTORIAL HepG2 Assay for human RAR-related Orphan Receptor Element (RORE) (AID 2282959). As to conditions: HepG2 Attagene cis-factorial RORE reporter, mRNA; actives raise or lower the signal. The gist of the method: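 HepG2 cells carrying transiently transfected cis-regulated reporter units; RORE-driven reporter mRNA quantified 24 h post-dosing by RT-PCR, 6-FAM primer extension, HpaI digestion and capillary electrophoresis. Bidirectional fit versus DMSO.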

Test [14] in a line: ATG_Sox_CIS: Attagene CIS-FACTORIAL HepG2 Assay for human SRY-box transcription factor (SOX) (AID 2282960). As to conditions: HepG2 Attagene cis-factorial SOX reporter, mRNA; actives raise or lower the signal. Put shortly: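 HepG2 cells transiently transfected with multiple cis-regulated reporter units, then dosed for 24 h. Reporter mRNA quantified by RT-PCR, fluorescent labelling, HpaI digestion and capillary electrophoresis; bidirectional fit versus DMSO.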

Test [15] concerns the target Transcription factor Sp1 (Homo sapiens) (UniProt P08047). Nature of the test: ATG_Sp1_CIS: Attagene CIS-FACTORIAL HepG2 Assay for human Specificity Protein 1 (Sp1) (AID 2282961). As to conditions: HepG2 Sp1 cis-reporter transcription, actives raise or lower the signal. Put shortly:
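HepG2 cells transiently transfected with multiplexed cis-regulated reporter constructs, chemical exposure 24 h. Reporter mRNA quantified by RT-PCR with capillary electrophoresis; bidirectional fit relative to DMSO.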

A short description of test [16]: ATG_SREBP_CIS: Attagene CIS-FACTORIAL HepG2 Assay for human Sterol Regulatory Element Binding (SREBP) (AID 2282962). As to conditions: HepG2 Attagene cis-factorial SREBP reporter, mRNA; actives raise or lower the signal. Put shortly:
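Twenty-four hours after chemical dosing of transfected HepG2 cultures, reporter RNA was converted to cDNA, amplified, end-labelled with 6-FAM and resolved by capillary electrophoresis. Responses were fitted relative to DMSO.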

The target in test [17] is Signal transducer and activator of transcription 3 (Homo sapiens) (UniProt P40763). Nature of the test: ATG_STAT3_CIS: Attagene CIS-FACTORIAL HepG2 Assay for human Signal Transducer and Activator of Transcription 3 (STAT3) (AID 2282963). As to conditions: HepG2, Attagene cis-factorial STAT3 reporter transcription; actives raise or lower the signal. The gist of the method: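 HepG2 cells transiently transfected with multiple cis-element-driven reporter units report endogenous transcription factor activity. After 24 h compound exposure, reporter mRNA is measured by RT-PCR, 6-FAM labelling, HpaI digestion and capillary electrophoresis. Fitted bidirectionally versus DMSO.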

Test [18] in a line: ATG_TA_CIS: Attagene CIS-FACTORIAL HepG2 Assay for human TA Basal Promoter (AID 2282964). The settings on record: HepG2 Attagene CIS-factorial TA basal promoter reporter; actives raise or lower the signal. Put shortly:
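HepG2 cells transiently transfected with multiple reporter units under cis promoter elements, reporting endogenous transcription factor activity; this endpoint tracks the TA basal promoter as background control. Reporter mRNA after 24 h dosing measured by RT-PCR/capillary electrophoresis; bidirectional fits versus DMSO.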

A short description of test [19]: ATG_TCF_b_cat_CIS: Attagene CIS-FACTORIAL HepG2 Assay for human T-Cell-Factor with beta-catenin (TCF/b-cat) (AID 2282965). As to conditions: HepG2 TCF/beta-catenin cis-reporter transcription, actives raise or lower the signal. Put shortly:
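HepG2, transient MRTU transfection, cis-element-driven reporters (endogenous TFs). 24 h compound exposure. Readout: reporter mRNA by RT-PCR + 6-FAM primer extension, HpaI digest, capillary electrophoresis. Gain/loss fit vs DMSO baseline.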

A short description of test [20]: ATG_PBREM_CIS: Attagene CIS-FACTORIAL HepG2 Assay for human Phenobarbital-responsive Enhancer Module (PBREM) (AID 2282955). As to conditions: HepG2 PBREM cis-reporter, Attagene multiplexed transcription; actives raise or lower the signal. The gist of the method:
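HepG2 cells transiently transfected with multiple cis-regulated reporter units measure endogenous transcription factor activity; 24 h compound exposure. Reporter mRNA quantified by RT-PCR, fluorescent labelling, HpaI digestion and capillary electrophoresis; bidirectional fit versus DMSO.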

The values below come from PubChem BioAssay (EPA / NIEHS).

Structures are written as SMILES. Calls of active or inactive are those of the source. The calls were made as follows: active = hit-call score of the fitted dose curve at least 0.9, where 1 is the maximum; inactive = score below 0.9.

Chain of Hypoxia-inducible factor 1-alpha (Homo sapiens) (Q16665 whole entry, looked up): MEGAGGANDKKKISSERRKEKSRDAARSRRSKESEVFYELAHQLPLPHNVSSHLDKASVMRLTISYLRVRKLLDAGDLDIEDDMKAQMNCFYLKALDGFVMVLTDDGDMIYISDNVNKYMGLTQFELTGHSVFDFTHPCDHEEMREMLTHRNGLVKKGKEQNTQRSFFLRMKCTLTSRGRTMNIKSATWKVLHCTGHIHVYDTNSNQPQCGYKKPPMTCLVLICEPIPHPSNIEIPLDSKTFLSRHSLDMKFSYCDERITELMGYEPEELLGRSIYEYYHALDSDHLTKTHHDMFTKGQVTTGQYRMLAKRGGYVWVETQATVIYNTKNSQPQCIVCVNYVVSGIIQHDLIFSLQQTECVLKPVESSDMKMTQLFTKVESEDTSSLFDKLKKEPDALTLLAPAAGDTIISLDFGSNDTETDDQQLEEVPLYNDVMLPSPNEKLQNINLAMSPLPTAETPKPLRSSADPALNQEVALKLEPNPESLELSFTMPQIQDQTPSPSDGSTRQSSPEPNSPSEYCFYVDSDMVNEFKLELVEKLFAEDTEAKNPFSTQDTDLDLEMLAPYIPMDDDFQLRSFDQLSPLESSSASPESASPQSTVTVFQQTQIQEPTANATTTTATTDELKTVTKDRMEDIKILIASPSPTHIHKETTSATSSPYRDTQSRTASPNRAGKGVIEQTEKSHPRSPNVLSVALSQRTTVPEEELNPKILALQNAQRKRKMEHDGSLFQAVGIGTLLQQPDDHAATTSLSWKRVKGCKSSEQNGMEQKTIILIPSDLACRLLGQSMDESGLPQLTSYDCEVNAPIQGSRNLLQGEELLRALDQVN
Chain of Hepatocyte nuclear factor 6 (Homo sapiens) (Q9UBC0 whole entry, looked up, the tested form may be a part): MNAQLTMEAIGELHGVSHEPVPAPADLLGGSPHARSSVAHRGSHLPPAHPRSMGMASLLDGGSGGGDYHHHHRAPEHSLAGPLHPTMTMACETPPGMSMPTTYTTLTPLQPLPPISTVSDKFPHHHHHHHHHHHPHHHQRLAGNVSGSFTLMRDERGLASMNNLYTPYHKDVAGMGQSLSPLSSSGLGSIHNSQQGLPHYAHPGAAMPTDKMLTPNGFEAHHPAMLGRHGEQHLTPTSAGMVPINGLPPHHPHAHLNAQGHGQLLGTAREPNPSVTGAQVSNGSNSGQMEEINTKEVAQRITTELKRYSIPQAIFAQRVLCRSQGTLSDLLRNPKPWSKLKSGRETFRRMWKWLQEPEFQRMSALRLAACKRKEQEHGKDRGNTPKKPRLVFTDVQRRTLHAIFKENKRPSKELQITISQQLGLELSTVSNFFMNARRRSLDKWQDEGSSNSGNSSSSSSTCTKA
Chain of Paired box protein Pax-6 (Homo sapiens) (P26367 whole entry, looked up): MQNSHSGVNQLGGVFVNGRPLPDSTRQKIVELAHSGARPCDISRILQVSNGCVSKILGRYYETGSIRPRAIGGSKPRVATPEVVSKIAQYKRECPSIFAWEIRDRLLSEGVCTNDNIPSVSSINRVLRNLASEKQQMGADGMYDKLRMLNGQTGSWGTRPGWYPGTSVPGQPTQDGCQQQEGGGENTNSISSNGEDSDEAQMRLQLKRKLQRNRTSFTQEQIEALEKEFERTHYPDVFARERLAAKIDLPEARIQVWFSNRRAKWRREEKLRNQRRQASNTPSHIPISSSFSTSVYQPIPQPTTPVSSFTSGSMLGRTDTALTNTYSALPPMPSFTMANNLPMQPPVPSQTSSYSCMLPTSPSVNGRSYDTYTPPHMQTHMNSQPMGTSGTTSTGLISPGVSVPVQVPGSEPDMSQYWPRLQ
Chain of Heat shock factor protein 1 (Homo sapiens) (Q00613 whole entry, looked up): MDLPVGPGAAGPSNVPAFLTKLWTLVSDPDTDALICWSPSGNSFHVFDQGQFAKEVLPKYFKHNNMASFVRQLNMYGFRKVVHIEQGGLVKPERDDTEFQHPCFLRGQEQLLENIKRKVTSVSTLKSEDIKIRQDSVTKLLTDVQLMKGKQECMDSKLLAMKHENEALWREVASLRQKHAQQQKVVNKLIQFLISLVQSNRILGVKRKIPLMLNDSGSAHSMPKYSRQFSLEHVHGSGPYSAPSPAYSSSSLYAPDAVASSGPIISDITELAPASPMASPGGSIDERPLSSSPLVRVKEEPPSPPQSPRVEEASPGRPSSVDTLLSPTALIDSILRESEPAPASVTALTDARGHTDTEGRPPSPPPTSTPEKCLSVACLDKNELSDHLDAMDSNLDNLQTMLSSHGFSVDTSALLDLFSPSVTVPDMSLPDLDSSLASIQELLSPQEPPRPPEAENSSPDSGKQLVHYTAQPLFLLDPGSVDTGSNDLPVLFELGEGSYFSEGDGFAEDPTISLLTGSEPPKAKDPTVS
Chain of Bile acid receptor (Homo sapiens) (Q96RI1 whole entry, looked up): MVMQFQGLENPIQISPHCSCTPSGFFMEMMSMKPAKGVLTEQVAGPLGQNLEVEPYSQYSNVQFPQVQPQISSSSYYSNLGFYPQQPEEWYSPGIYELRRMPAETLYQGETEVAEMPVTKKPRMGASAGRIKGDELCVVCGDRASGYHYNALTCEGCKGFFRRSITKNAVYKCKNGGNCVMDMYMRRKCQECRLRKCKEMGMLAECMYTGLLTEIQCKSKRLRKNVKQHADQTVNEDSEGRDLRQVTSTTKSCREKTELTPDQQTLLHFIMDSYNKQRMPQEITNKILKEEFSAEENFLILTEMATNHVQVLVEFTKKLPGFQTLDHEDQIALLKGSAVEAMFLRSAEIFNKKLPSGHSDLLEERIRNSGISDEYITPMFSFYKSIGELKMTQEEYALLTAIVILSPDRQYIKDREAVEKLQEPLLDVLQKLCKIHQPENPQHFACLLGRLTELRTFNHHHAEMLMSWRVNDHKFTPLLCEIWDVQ
Chain of Signal transducer and activator of transcription 3 (Homo sapiens) (P40763 whole entry, looked up): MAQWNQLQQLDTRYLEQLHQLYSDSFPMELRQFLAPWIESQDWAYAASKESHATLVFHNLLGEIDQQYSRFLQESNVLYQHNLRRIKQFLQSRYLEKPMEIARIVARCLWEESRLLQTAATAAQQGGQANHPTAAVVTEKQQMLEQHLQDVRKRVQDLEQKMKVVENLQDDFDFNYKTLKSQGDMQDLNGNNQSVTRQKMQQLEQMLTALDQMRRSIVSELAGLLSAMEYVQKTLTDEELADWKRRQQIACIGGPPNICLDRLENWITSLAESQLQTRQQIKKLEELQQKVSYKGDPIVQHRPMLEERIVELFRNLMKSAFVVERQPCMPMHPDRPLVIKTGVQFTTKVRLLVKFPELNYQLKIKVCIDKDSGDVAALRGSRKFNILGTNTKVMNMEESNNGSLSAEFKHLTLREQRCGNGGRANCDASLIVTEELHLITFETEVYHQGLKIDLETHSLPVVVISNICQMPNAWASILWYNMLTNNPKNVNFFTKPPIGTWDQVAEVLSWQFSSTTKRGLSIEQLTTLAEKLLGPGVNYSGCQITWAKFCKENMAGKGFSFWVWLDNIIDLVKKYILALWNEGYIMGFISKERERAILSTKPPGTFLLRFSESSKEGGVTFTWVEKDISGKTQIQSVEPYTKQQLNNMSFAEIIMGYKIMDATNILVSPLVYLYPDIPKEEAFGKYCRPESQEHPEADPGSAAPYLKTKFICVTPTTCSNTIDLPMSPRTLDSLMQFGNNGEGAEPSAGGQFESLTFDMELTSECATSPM
Chain of Transcription factor Sp1 (Homo sapiens) (P08047 whole entry, looked up): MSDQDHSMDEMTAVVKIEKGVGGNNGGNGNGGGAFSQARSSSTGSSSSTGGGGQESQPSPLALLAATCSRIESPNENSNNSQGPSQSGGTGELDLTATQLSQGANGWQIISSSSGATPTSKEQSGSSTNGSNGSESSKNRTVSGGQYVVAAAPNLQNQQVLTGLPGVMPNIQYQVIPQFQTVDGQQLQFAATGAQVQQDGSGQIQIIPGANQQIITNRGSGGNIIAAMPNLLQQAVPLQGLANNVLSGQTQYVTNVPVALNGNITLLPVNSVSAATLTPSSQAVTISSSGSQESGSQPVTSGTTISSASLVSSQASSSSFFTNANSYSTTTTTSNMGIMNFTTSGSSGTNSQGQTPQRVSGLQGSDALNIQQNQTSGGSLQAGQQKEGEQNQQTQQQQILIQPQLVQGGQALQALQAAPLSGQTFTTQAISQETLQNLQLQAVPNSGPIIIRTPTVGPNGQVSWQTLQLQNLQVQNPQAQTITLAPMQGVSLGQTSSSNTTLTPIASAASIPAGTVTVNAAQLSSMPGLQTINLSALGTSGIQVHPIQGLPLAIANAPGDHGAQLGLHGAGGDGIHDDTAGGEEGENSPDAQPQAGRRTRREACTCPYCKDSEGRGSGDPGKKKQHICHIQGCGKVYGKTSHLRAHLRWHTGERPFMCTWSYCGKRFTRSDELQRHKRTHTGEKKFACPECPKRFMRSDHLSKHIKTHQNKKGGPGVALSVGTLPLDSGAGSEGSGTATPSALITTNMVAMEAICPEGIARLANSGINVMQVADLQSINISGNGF

The term AC50 denotes the concentration at which the activity in the assay is half-maximal. As for `C1=CCCC1`, the call in test [1], in [2], in test [3], in [4], in test [5] and in [7] was inactive. For the same compound, the call in test [8], in test [9], in test [10], in test [11], in test [12] and in test [13] was inactive. For the same compound, the result in test [14], in test [15], in [16], in test [17], in test [18] and in test [19] was inactive. Besides, the AC50 in test [6] was 48.6 µM (active).

Take `NC(=O)C1CO1` (stereo not given): the compound was called inactive in test [1], in test [2], in test [3], in [4], in test [5] and in test [6]. The outcome in [7], in test [8], in [9], in [10], in test [11] and in test [12] was inactive. Further, the call in [13], in test [14], in [15], in [16], in [17] and in test [18] was inactive. Moreover, the call in test [19] was inactive.

With `CCCCCCOC(=O)C(C)CC` (stereo not given), the compound was called inactive in [1], in [2], in test [3], in test [4], in test [5] and in [6]. Further, the compound was called inactive in [7], in [8], in [9], in [20], in test [10] and in test [11]. Besides, the result in test [12], in [13], in [14], in test [15], in [16] and in test [17] was inactive. Besides, the compound was classed as inactive in [18].

Take `CC(C)(C)c1n[nH]c(=O)n(N)c1=O`: the outcome in test [1], in [2], in test [3], in test [4], in test [5] and in test [6] was inactive. Further, the result in test [7], in [8], in test [9], in test [10], in [11] and in test [12] was inactive. Moreover, the outcome in test [13], in test [14], in [15], in test [17], in [18] and in test [19] was inactive.

`CCc1nccnc1C`: the outcome in test [1], in [2], in test [3], in test [4], in test [5] and in test [6] was inactive. Further, the call in test [7], in test [8], in test [9], in test [10], in test [11] and in test [12] was inactive. Moreover, the compound was called inactive in test [13], in [14], in test [15], in test [16], in [17] and in [18]. Further, in test [19], the outcome was inactive.

Turning to `Oc1ccc(Cl)cc1Cc1cc(Cl)ccc1O`, the AC50 was 11.1 µM (active) in [1]; 11.1 µM (active) in [6]; 11.1 µM (active) in [9]; 11.1 µM (active) in [10]; 7.54 µM (active) in test [16]; 18.8 µM (active) in test [19]. The compound was called inactive in [2], in [3], in test [4], in test [5], in test [7] and in [8]. The result in test [20], in [11], in test [14], in test [15], in test [17] and in [18] was inactive.

For `CC(=O)c1ccc[nH]1`, the compound was classed as inactive in test [1], in test [2], in test [3], in [4], in test [5] and in test [6]. The compound was classed as inactive in [7], in test [8], in test [9], in test [10], in test [11] and in test [12]. In addition, the outcome in [13], in test [14], in test [15], in test [17], in [18] and in test [19] was inactive.
